TbREL1 inh: TbREL1 RNA ligase inhibitors, primary screen, biochemical, FRET fluorescence. RNA-editing ligase 1, mitochondrial (Trypanosoma brucei brucei), P86926. TbREL1 RNA ligation. inhibition, % at 9.66 µM. 0.49% of 89,000 active. AID 1117264, 2014;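 active means inhibition above the mean inhibition across all screened compounds plus 3 SD, cut at about 11% in these data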;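 further: 0% = plate median of test wells and 100% = NSC42067 control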
Target sequence (P86926 whole entry, looked up): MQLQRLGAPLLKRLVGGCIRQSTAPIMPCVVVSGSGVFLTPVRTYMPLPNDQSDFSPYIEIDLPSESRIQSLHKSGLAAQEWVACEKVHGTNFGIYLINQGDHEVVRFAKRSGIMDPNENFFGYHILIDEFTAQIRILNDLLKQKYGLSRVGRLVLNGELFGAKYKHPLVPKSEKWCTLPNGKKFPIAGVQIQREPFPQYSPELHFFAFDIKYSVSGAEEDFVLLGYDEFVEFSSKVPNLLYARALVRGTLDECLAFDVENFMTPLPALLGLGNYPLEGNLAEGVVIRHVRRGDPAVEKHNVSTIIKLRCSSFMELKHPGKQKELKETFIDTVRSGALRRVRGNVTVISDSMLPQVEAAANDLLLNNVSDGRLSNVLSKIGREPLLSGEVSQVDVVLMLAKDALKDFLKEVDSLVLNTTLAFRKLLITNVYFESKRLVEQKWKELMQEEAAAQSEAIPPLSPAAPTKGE
TbREL1 confirm: TbREL1 RNA ligase inhibitors, confirmation, biochemical, FRET fluorescence, triplicate. shares compounds with TbREL1 inh. TbREL1 RNA ligation. inhibition, % at 9.66 µM. 37% of 390 active. AID 1117282, 2014;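 active means mean inhibition across replicates above a set limit taken from the earlier primary screen, cut at about 11% in these data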;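 further: 0% = REL1 with substrate and DMSO and 100% = REL1 plus control inhibitor NSC42067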
Numbers without * were called inactive; ! = repeats disagree. The sample as a whole holds a higher share of hits than the screen did.

SMILES	TbREL1 inh	others
CCN(Cc1ccccc1)S(=O)(=O)c1ccc(C(=O)N(CCCN(C)C)c2nc3cc(C)cc(C)c3s2)cc1	15*	TbREL1 confirm=7
C=CCN(C)C(C#Cc1ccccc1)c1ccccc1C(F)(F)F (stereo not given)	2
C=CCn1c(COc2ccccc2)nnc1SCC(=O)Nc1ccc(Oc2ccccc2)cc1	1
O=C(O)c1ccc(CSc2nnc(-c3ccncc3)n2-c2ccc(Br)cc2)cc1	9
COc1cc(CN(CCN(C)C)Cc2ccccc2)ccc1OCc1ccccc1	16*	TbREL1 confirm=12*
Nn1c(SCC(=O)NC2CCCCC2)nnc1-c1cc(-c2ccc(Cl)cc2)n[nH]1	-2
C[N+]1=C2N[C@@H](c3ccccc3)CC(=O)N2/C(=C\c2ccccc2)[C@@H]1Cc1ccccc1	-2
N#Cc1cnc(SCC(=O)c2ccccc2)nc1N	-2
CCn1c2ccccc2c2cc(NC(=O)COC(=O)c3cc(Cl)cc(Cl)c3)ccc21	-1
O=C(CSc1nnc(-c2cccnc2)n1-c1ccccc1)Nc1cccc2ccccc12	8
COC(=O)[C@]12C[C@H](CC(=O)NCc3ccccc3)C(=O)N(Cc3cccc4ccccc34)C1=C[C@H](C(C)(C)C)O[C@@H]2C	11
Nn1c(SCC(=O)Nc2ccc(OCc3ccccc3)cc2)nnc1-c1cc(-c2ccccc2)n[nH]1	0
COC(=O)C1=C(C)N(Cc2cccc(C(F)(F)F)c2)C(=NCc2ccccc2C(F)(F)F)NC1c1cccc(F)c1 (stereo not given)	15*	TbREL1 confirm=22*
O=C(CCCCCN1C(=O)C2C3C=CC(C3)C2C1=O)Nc1ccc2ncccc2c1 (stereo not given)	4
O=C(Nc1ccc(F)cc1)OCCN1CCN(Cc2ccccc2)CCC1=O	-3
c1ccc(-c2cnc(SCCN3CCOCC3)n2CC2CCCO2)cc1 (stereo not given)	15*	TbREL1 confirm=-1
O=C(NCc1cccc(Cl)c1)O[C@H]1CC[C@@]23CCCN2C(=O)CCC[C@H]3C1	-3
O=C(c1ccncc1F)N1CCC(n2nnc3ncccc32)CC1	2
CC1(Cc2ccccc2OC(F)(F)F)C(=O)Nc2ccc(-c3ccsc3)cc21 (stereo not given)	4
CCOc1ccc(-n2c(SCC(=O)Nc3ccc4cn[nH]c4c3)nnc2-c2ccncc2)cc1	5
C#CCOCCOCCOCCNc1nc(N2CCN(C(=O)[C@H]([C@@H](C)CC)n3cc([C@@H](N)Cc4ccc(O)cc4)nn3)CC2)nc(N2CCN(C(=O)[C@H]([C@@H](C)CC)n3cc([C@@H](N)Cc4ccc(O)cc4)nn3)CC2)n1	9
O=C(NCCC1=CCCCC1)C1CCN(S(=O)(=O)c2ccccc2[N+](=O)[O-])CC1	-4
CCC[C@H]1[C@@H](OC(=O)NCc2ccc(OC)c(OC)c2)CC[C@@]23CCCN2C(=O)CCC[C@@H]13	-1
CCC(C#Cc1ccccc1)N(C)C(N)=NC(=O)/C=C/c1ccccc1 (stereo not given)	-5
O=C(Nc1nc2c(s1)CCCC2)c1ccc(S(=O)(=O)N2CCCc3ccccc32)cc1	6
SMILES	TbREL1 inh	others
CC(=O)Nc1ccc(NC(=O)c2cccc3ccccc23)cc1	3
CCN1CCN(CC(=O)Nc2cc(C(F)(F)F)ccc2OCCOC)CC1	15*	TbREL1 confirm=5
COC(=O)C1=C(C)N(Cc2ccc(C(F)(F)F)cc2)C(=NCc2cccc(C(F)(F)F)c2)NC1c1ccccc1C(F)(F)F (stereo not given)	20*	TbREL1 confirm=25*
COc1ccc(C(=O)CSc2nnc(-c3n[nH]c4c3CCC4)n2N)cc1OC	0
ON=C(c1ccccc1)c1ccc2c3c(cccc13)CC2	12*	TbREL1 confirm=3
Cc1ccc(-n2c(Cc3cccs3)nnc2SCC(=O)Nc2ccccc2-c2ccccc2)cc1	0
O=C(Nc1ccc(Cl)c(Cl)c1)C1CCN(c2nnc(-n3cccc3)s2)CC1	4
NC(=O)C1CCN(c2nc(-c3ccc(OCc4ccccc4)cc3)cs2)CC1	1
CC1CN(Cc2cc(=O)n3ccsc3n2)CC(C)O1 (stereo not given)	1
O=C(Nc1ccc(F)c(C(F)(F)F)c1)Nc1nnc(-c2ccncc2)s1	7
CCCCOC(=O)CCN1C(=O)/C(=C/c2ccccc2)SC1=S	2
CC(=O)Nc1cc2c3ccccc3ccc2c2ccccc12	32*	TbREL1 confirm=5
CCCC1CCC2(CC1)CCC2OC(=S)Nc1ccccc1 (stereo not given)	1
c1nc(NCC2CCOC2)c2cc(-c3ccc4c(c3)OCO4)ccc2n1 (stereo not given)	-1
CCOC(=O)CCCNC(=O)O[C@@H]1CC[C@@]23CCCN2C(=O)CCC[C@H]3C1	-2
Cc1cc(C)c2sc(N(CCCN(C)C)C(=O)c3ccc(Br)s3)nc2c1	5
Cc1ccc(NC(=S)NNC(=O)CSc2nnc(SCc3cccc4ccccc34)s2)cc1	-9
O=C(NCc1cc(C(F)(F)F)ccc1Cl)c1cccc2c1C(=O)c1ccc(N3CCCCC3)cc1S2(=O)=O	41*	TbREL1 confirm=4
CCN=C1NC(c2ccc(C(F)(F)F)cc2)C(C(=O)OC)=C(C)N1Cc1ccccc1C(F)(F)F (stereo not given)	11*	TbREL1 confirm=12*
CCOC(=O)[C@@]12CCCC=C1N(CCc1ccc(Cl)cc1)C(=O)[C@H]2CC(=O)NCCCCc1ccccc1	-3
COc1cccc(NC(=O)CSCC(=O)Nc2ccccc2)c1	-1
CCC[C@H]1[C@@H](OC(=O)N2CCN(c3ccccc3)CC2)CC[C@@]23CCCN2C(=O)CCC[C@@H]13	-8
Cc1ccc(S(=O)(=O)NCC2Cc3ccccc3N2S(=O)(=O)c2ccc(C)cc2)cc1 (stereo not given)	-3
Cc1ccc(C)c(OCCCNCc2ccccc2)c1	10
O=C(O)c1ccc([N+](=O)[O-])cc1	2
SMILES	TbREL1 inh	others
COCCCNC(=O)C1CCN(S(=O)(=O)c2ccc3[nH]c(=O)oc3c2)CC1	19*	TbREL1 confirm=24*
CSc1ccccc1NC(=O)CN(C)CC(=O)Nc1c(F)cccc1F	16*	TbREL1 confirm=9
Nc1ccc(C(=O)c2cccs2)cc1	0
CC(C)Nc1nc(NCCOc2ccccc2Cl)c2sc(-c3ccccc3)cc2n1	13*	TbREL1 confirm=16*
Oc1ccc2ccccc2c1C=NN1CCN(Cc2ccc(Cl)cc2)CC1	-3
CCCCC(=O)N[C@H]1CC[C@@]23CCCN2C(=O)CCC[C@H]3[C@H]1CCC	-3
O=C(CSc1nnc(SCc2cccc3ccccc23)s1)c1ccc(F)cc1	-1
O=C(Nc1c(-c2ccc(F)cc2)nc2ncccn12)C1CC1	0
COc1ccc2c(c1)N[C@@](CCNC=O)(c1[nH]c3ccccc3c1CCNC=O)C2=O	5
Cc1cccc(CCNC(=O)c2ccc(Sc3ccccc3Cl)c([N+](=O)[O-])c2)c1	1
CCC[C@H]1[C@@H](NCC2CCCCC2)CC[C@@]23CCCN2C(=O)CCC[C@@H]13	2
COc1cc(NC(=O)C2CCN(c3nnc(-n4cccc4)s3)CC2)cc(OC)c1	-3
O=C(O)c1cc(N/N=C/c2ccc(-c3ccc(F)cc3)o2)ccc1Cl	-5
